# Data published in the supplement of paper PMC10127200.
# Structures can show the parent of a compound that is named as a salt.
# Columns and labels:
# Test in all cases: Euclidean distance of Cell Painting phenotypic profile (signed KS, 77 features) to DMSO centroid (dimensionless distance); 5 or 10 uM (library dependent); higher = stronger phenotypic change vs DMSO (phenoactivity)
# Conditions in all cases: 48 h
# 786-O = system: 786-O
# Outline: (§1)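 Stained cells were imaged confocally at 20X with 9 fields per well, after 48 h of exposure to library compounds at 10 or 5 uM (set by library; 0.1% DMSO final). The cells were five cancer lines and a healthy fibroblast line. From the images, Harmony extracted 77 features, each expressed as a signed Kolmogorov-Smirnov statistic relative to same-plate vehicle wells. Phenoactivity is measured as Euclidean distance to the median vehicle profile, using plate-position-corrected, correlation-weighted profiles averaged across replicates at the top dose.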
# A549 = system: A549
# Outline: as §1
# FB = system: FB
# Outline: as §1
# HEPG2 = system: HEPG2
# Outline: as §1
# OVCAR4 = system: OVCAR4
# Outline: as §1
SMILES,Euclidean distance (786-O),Euclidean distance (A549),Euclidean distance (FB),Euclidean distance (HEPG2),Euclidean distance (OVCAR4)
CO[C@@]12[C@H](COC(N)=O)C3=C(C(=O)C(C)=C(N)C3=O)N1C[C@@H]1N[C@@H]12 [Mitomycin C],3.14,3.37,3.89,3.46,3.61
CC12CCC(CC1)C(C)(C)O2 [Eucalyptol],0.884,0.614,0.855,0.869,0.746
CC1=C(/C=C/C(C)=C/C=C/C(C)=C/C(=O)O)C(C)(C)CCC1 [Tretinoin],1.24,1.29,2.68,1.21,1.18
CCc1ccc(Cc2ccc3c(c2)[C@]2(OC3)O[C@H](CO)[C@@H](O)[C@H](O)[C@H]2O)cc1 [Tofogliflozin(CSG 452)],1.15,1.03,0.713,0.386,1.56
Nc1nc(N)nc(-c2cc(Cl)ccc2Cl)n1 [Irsogladine],1.09,1.05,0.809,0.613,1.41
COCCCOc1cc(C[C@@H](C[C@H](N)[C@@H](O)C[C@H](C(=O)NCC(C)(C)C(N)=O)C(C)C)C(C)C)ccc1OC [Aliskiren Hemifumarate],0.778,0.371,0.622,0.506,0.752
Nc1nc(N)c2nc(-c3ccccc3)c(N)nc2n1 [Triamterene],1.01,2.17,1.13,1.45,1.29
OCCOCCN1CCN(C2=Nc3ccccc3Sc3ccccc32)CC1 [Quetiapine],0.8,0.671,0.864,1.02,0.901
CC(CN(C)C)CN1c2ccccc2CCc2ccccc21 (stereo not given) [Trimipramine Maleate],1.08,1.02,1.91,1.2,1.57
CC(=O)c1cc2c(o1)C(=O)c1ccccc1C2=O [Napabucasin],2.96,3.97,3.91,3.62,5.51
Cc1nnc(C(=O)NC(C)(C)c2nc(C(=O)NCc3ccc(F)cc3)c(O)c(=O)n2C)o1 [Raltegravir (MK-0518)],1.17,0.695,1.11,0.537,1.35
CC(C)(C)c1ccc(C(=O)CCCN2CCC(OC(c3ccccc3)c3ccccc3)CC2)cc1 [Ebastine],1.64,1.24,1.83,0.905,1.22
CCOC(=O)[N-]c1c[n+](N2CCOCC2)no1 [Molsidomine],0.969,1.06,0.842,0.73,1.63
O=c1c(O)c(-c2ccc(O)cc2O)oc2cc(O)cc(O)c12 [Morin Hydrate],0.826,0.616,0.68,0.312,1.06
CC(C)(Cc1ccc2ccccc2c1)NC[C@@H](O)COc1cccc(Cl)c1C#N,1.35,1.64,1.06,1.77,1.45
COc1cc(N)cn[n+]1-c1ccccc1 [Amezinium (methylsulfate)],1.39,0.864,0.801,0.523,1.16
CC(=O)[C@H]1CC[C@H]2[C@@H]3CCC4=CC(=O)CC[C@]4(C)[C@H]3CC[C@]12C [Progesterone],0.734,0.774,0.883,0.863,0.832
CC(C)C(=O)Nc1ccc([N+](=O)[O-])c(C(F)(F)F)c1 [Flutamide],0.873,0.771,1.09,0.723,1.99
Clc1ccc(COC(Cn2ccnc2)c2ccc(Cl)cc2Cl)c(Cl)c1 (stereo not given) [Miconazole Nitrate],1.25,1.35,0.864,0.872,0.979
C(=C\c1ccccc1)/CN1CCN(C(c2ccccc2)c2ccccc2)CC1 [Cinnarizine],0.758,1.16,1.01,0.713,1.63
